# Measured values taken from paper PMC11006913.
# Numbering of substitutions follows the chain as printed.
# Columns and labels:
# Experiment in all cases: PBM; 200 nM protein, PBS
# Settings in all cases: dsDNA, one strand shown
# NKX2-5 [1] = target: NKX2-5 (Homo sapiens, UniProt P52952 125-210, R139K)
# MSX2 [2] = target: MSX2 (Homo sapiens, UniProt P35548 130-214, R199I)
# ALX3 [3] = target: ALX3 (Homo sapiens, UniProt O95076 139-225, N203Q)
# MSX2 [4] = target: MSX2 (Homo sapiens, UniProt P35548 130-214)
# Chain of MSX2 (Homo sapiens, UniProt P35548 130-214) (P35548 130-214): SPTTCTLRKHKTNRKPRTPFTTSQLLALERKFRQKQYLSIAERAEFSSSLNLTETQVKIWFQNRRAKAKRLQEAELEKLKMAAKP
# ALX3 [5] = target: ALX3 (Homo sapiens, UniProt O95076 139-225)
# Chain of ALX3 (Homo sapiens, UniProt O95076 139-225) (O95076 139-225): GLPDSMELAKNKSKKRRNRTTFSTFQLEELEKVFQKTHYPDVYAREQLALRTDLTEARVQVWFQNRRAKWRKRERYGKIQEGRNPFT
# ALX3 [6] = target: ALX3 (Homo sapiens, UniProt O95076 139-225, L168Q)
# Chain of ALX3 (Homo sapiens, UniProt O95076 139-225, L168Q) (O95076 139-225 L168Q): as the sequence (O95076 139-225) above, with L30Q counted along it
# ALX3 [7] = target: ALX3 (Homo sapiens, UniProt O95076 139-225, L168V)
# Chain of ALX3 (Homo sapiens, UniProt O95076 139-225, L168V) (O95076 139-225 L168V): as the sequence (O95076 139-225) above, with L30V counted along it
# MSX2 [8] = target: MSX2 (Homo sapiens, UniProt P35548 130-214, F161Y)
# Chain of MSX2 (Homo sapiens, UniProt P35548 130-214, F161Y) (P35548 130-214 F161Y): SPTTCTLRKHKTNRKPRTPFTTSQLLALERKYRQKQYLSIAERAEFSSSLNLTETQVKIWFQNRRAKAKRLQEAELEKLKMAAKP
# ALX3 [9] = target: ALX3 (Homo sapiens, UniProt O95076 139-225, N203S)
# Chain of ALX3 (Homo sapiens, UniProt O95076 139-225, N203S) (O95076 139-225 N203S): as the sequence (O95076 139-225) above, with N65S counted along it
# NKX2-5 [10] = target: NKX2-5 (Homo sapiens, UniProt P52952 125-210)
# Chain of NKX2-5 (Homo sapiens, UniProt P52952 125-210) (P52952 125-210): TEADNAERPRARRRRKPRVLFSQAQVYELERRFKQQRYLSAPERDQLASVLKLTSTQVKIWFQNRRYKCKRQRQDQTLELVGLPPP
# NKX3-2 [11] = target: NKX3-2 (Homo sapiens, UniProt P78367 192-278, P234S)
# Chain of NKX3-2 (Homo sapiens, UniProt P78367 192-278, P234S) (P78367 192-278 P234S): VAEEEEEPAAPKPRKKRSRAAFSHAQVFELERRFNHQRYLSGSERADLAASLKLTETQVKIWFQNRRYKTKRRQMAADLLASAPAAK
# NKX3-2 [12] = target: NKX3-2 (Homo sapiens, UniProt P78367 192-278)
# Chain of NKX3-2 (Homo sapiens, UniProt P78367 192-278) (P78367 192-278): as the sequence (P78367 192-278 P234S) above, with S43P counted along it
# NKX2-6 [13] = target: T1, NKX2-6 (Homo sapiens, UniProt A6NCS4 118-204, R150C)
# T1 sequence: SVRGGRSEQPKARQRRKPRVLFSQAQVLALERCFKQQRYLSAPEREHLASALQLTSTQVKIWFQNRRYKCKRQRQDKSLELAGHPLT
# PROP1 [14] = target: PROP1 (Homo sapiens, UniProt O75360 56-141)
# Chain of PROP1 (Homo sapiens, UniProt O75360 56-141) (O75360 56-141): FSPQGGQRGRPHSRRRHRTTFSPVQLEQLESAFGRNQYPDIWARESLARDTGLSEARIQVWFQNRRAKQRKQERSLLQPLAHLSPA
# PROP1 [15] = target: PROP1 (Homo sapiens, UniProt O75360 56-141, R99H)
# Chain of PROP1 (Homo sapiens, UniProt O75360 56-141, R99H) (O75360 56-141 R99H): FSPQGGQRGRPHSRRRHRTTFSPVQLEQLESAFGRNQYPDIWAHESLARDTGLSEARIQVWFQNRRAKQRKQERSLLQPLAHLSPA
# PROP1 [16] = target: PROP1 (Homo sapiens, UniProt O75360 56-141, F88S)
# Chain of PROP1 (Homo sapiens, UniProt O75360 56-141, F88S) (O75360 56-141 F88S): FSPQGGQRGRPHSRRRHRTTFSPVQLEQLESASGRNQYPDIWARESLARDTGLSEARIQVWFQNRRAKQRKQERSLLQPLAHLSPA
# NKX2-6 [17] = target: T2, NKX2-6 (Homo sapiens, UniProt A6NCS4 118-204)
# T2 sequence: T1 sequence with C33R
# NKX2-6 [18] = target: T3, NKX2-6 (Homo sapiens, UniProt A6NCS4 118-204, F151L)
# T3 sequence: T1 sequence with C33R, F34L
# ALX1 [19] = target: ALX1 (Homo sapiens, UniProt Q15699 118-204, L144V)
# Chain of ALX1 (Homo sapiens, UniProt Q15699 118-204, L144V) (Q15699 118-204 L144V): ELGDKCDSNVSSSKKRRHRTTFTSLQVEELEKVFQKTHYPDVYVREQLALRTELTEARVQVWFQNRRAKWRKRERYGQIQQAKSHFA
# ALX1 [20] = target: ALX1 (Homo sapiens, UniProt Q15699 118-204, L144R)
# Chain of ALX1 (Homo sapiens, UniProt Q15699 118-204, L144R) (Q15699 118-204 L144R): as the sequence (Q15699 118-204 L144V) above, with V27R counted along it
# ALX1 [21] = target: ALX1 (Homo sapiens, UniProt Q15699 118-204)
# Chain of ALX1 (Homo sapiens, UniProt Q15699 118-204) (Q15699 118-204): as the sequence (Q15699 118-204 L144V) above, with V27L counted along it
# NKX2-4 = target: T4, NKX2-4 (Homo sapiens, UniProt Q9H2Z4 175-261, R246Q)
# T4 sequence: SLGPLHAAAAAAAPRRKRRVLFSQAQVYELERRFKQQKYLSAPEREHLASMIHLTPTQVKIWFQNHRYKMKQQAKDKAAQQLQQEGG
# Chain of NKX2-5 (Homo sapiens, UniProt P52952 125-210, R139K) (P52952 125-210 R139K): as the sequence (P52952 125-210) above, with R15K counted along it
# Chain of MSX2 (Homo sapiens, UniProt P35548 130-214, R199I) (P35548 130-214 R199I): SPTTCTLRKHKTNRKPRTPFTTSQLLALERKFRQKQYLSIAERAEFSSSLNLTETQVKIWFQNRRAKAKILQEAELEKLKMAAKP
# Chain of ALX3 (Homo sapiens, UniProt O95076 139-225, N203Q) (O95076 139-225 N203Q): as the sequence (O95076 139-225) above, with N65Q counted along it
sequence,measurement,setting,value
CCGACGCA,binding signal,NKX2-5 [1],"8.78 upbm affinity estimate (log intensity, higher = more binding, comparable within an allelic series)"
same,binding signal,MSX2 [2],"9.38 upbm affinity estimate (log intensity, higher = more binding, comparable within an allelic series)"
same,binding signal,ALX3 [3],"7.72 upbm affinity estimate (log intensity, higher = more binding, comparable within an allelic series)"
same,binding signal,MSX2 [4],"9.17 upbm affinity estimate (log intensity, higher = more binding, comparable within an allelic series)"
same,binding signal,ALX3 [5],"7.54 upbm affinity estimate (log intensity, higher = more binding, comparable within an allelic series)"
same,binding signal,ALX3 [6],"7.69 upbm affinity estimate (log intensity, higher = more binding, comparable within an allelic series)"
same,binding signal,ALX3 [7],"7.71 upbm affinity estimate (log intensity, higher = more binding, comparable within an allelic series)"
same,binding signal,MSX2 [8],"9.25 upbm affinity estimate (log intensity, higher = more binding, comparable within an allelic series)"
same,binding signal,ALX3 [9],"7.75 upbm affinity estimate (log intensity, higher = more binding, comparable within an allelic series)"
same,binding signal,NKX2-5 [10],"8.7 upbm affinity estimate (log intensity, higher = more binding, comparable within an allelic series)"
AGCCCAGG,binding signal,NKX2-5 [1],"8.68 upbm affinity estimate (log intensity, higher = more binding, comparable within an allelic series)"
same,binding signal,MSX2 [2],"9.6 upbm affinity estimate (log intensity, higher = more binding, comparable within an allelic series)"
same,binding signal,MSX2 [4],"9.67 upbm affinity estimate (log intensity, higher = more binding, comparable within an allelic series)"
same,binding signal,MSX2 [8],"9.66 upbm affinity estimate (log intensity, higher = more binding, comparable within an allelic series)"
same,binding signal,NKX3-2 [11],"10.1 upbm affinity estimate (log intensity, higher = more binding, comparable within an allelic series)"
same,binding signal,NKX2-5 [10],"8.63 upbm affinity estimate (log intensity, higher = more binding, comparable within an allelic series)"
same,binding signal,NKX3-2 [12],"10.1 upbm affinity estimate (log intensity, higher = more binding, comparable within an allelic series)"
GCGCGTCC,binding signal,NKX2-5 [1],"8.83 upbm affinity estimate (log intensity, higher = more binding, comparable within an allelic series)"
same,binding signal,NKX2-6 [13],"9.52 upbm affinity estimate (log intensity, higher = more binding, comparable within an allelic series)"
same,binding signal,PROP1 [14],"6.74 upbm affinity estimate (log intensity, higher = more binding, comparable within an allelic series)"
same,binding signal,PROP1 [15],"6.79 upbm affinity estimate (log intensity, higher = more binding, comparable within an allelic series)"
same,binding signal,PROP1 [16],"6.63 upbm affinity estimate (log intensity, higher = more binding, comparable within an allelic series)"
same,binding signal,NKX3-2 [11],"10.6 upbm affinity estimate (log intensity, higher = more binding, comparable within an allelic series)"
same,binding signal,NKX2-5 [10],"8.91 upbm affinity estimate (log intensity, higher = more binding, comparable within an allelic series)"
same,binding signal,NKX3-2 [12],"10.6 upbm affinity estimate (log intensity, higher = more binding, comparable within an allelic series)"
AAGTGGCC,binding signal,NKX2-5 [1],"12.4 upbm affinity estimate (log intensity, higher = more binding, comparable within an allelic series)"
same,binding signal,NKX2-6 [13],"11.6 upbm affinity estimate (log intensity, higher = more binding, comparable within an allelic series)"
same,binding signal,NKX2-6 [17],"13.3 upbm affinity estimate (log intensity, higher = more binding, comparable within an allelic series)"
same,binding signal,NKX2-6 [18],"10.5 upbm affinity estimate (log intensity, higher = more binding, comparable within an allelic series)"
same,binding signal,NKX3-2 [11],"12.9 upbm affinity estimate (log intensity, higher = more binding, comparable within an allelic series)"
same,binding signal,NKX2-5 [10],"12.4 upbm affinity estimate (log intensity, higher = more binding, comparable within an allelic series)"
same,binding signal,NKX3-2 [12],"13.1 upbm affinity estimate (log intensity, higher = more binding, comparable within an allelic series)"
CCAGCAGG,binding signal,NKX2-5 [1],"8.6 upbm affinity estimate (log intensity, higher = more binding, comparable within an allelic series)"
same,binding signal,ALX1 [19],"6.58 upbm affinity estimate (log intensity, higher = more binding, comparable within an allelic series)"
same,binding signal,ALX1 [20],"6.51 upbm affinity estimate (log intensity, higher = more binding, comparable within an allelic series)"
same,binding signal,ALX1 [21],"6.53 upbm affinity estimate (log intensity, higher = more binding, comparable within an allelic series)"
same,binding signal,NKX2-5 [10],"8.77 upbm affinity estimate (log intensity, higher = more binding, comparable within an allelic series)"
ACTAAGTG,binding signal,NKX2-5 [1],"12.3 upbm affinity estimate (log intensity, higher = more binding, comparable within an allelic series)"
same,binding signal,NKX2-6 [13],"11.6 upbm affinity estimate (log intensity, higher = more binding, comparable within an allelic series)"
same,binding signal,NKX2-6 [17],"13.3 upbm affinity estimate (log intensity, higher = more binding, comparable within an allelic series)"
same,binding signal,NKX2-6 [18],"10.6 upbm affinity estimate (log intensity, higher = more binding, comparable within an allelic series)"
same,binding signal,NKX3-2 [11],"12.9 upbm affinity estimate (log intensity, higher = more binding, comparable within an allelic series)"
same,binding signal,NKX2-5 [10],"12.3 upbm affinity estimate (log intensity, higher = more binding, comparable within an allelic series)"
same,binding signal,NKX3-2 [12],"12.9 upbm affinity estimate (log intensity, higher = more binding, comparable within an allelic series)"
CCAGCAGC,binding signal,NKX2-5 [1],"8.8 upbm affinity estimate (log intensity, higher = more binding, comparable within an allelic series)"
same,binding signal,NKX2-6 [17],"9.28 upbm affinity estimate (log intensity, higher = more binding, comparable within an allelic series)"
same,binding signal,NKX2-6 [18],"9.29 upbm affinity estimate (log intensity, higher = more binding, comparable within an allelic series)"
same,binding signal,NKX2-5 [10],"8.73 upbm affinity estimate (log intensity, higher = more binding, comparable within an allelic series)"
CACACTTA,binding signal,NKX2-5 [1],"12.5 upbm affinity estimate (log intensity, higher = more binding, comparable within an allelic series)"
same,binding signal,NKX2-6 [13],"11.7 upbm affinity estimate (log intensity, higher = more binding, comparable within an allelic series)"
same,binding signal,NKX2-6 [17],"13.5 upbm affinity estimate (log intensity, higher = more binding, comparable within an allelic series)"
same,binding signal,NKX2-6 [18],"10.9 upbm affinity estimate (log intensity, higher = more binding, comparable within an allelic series)"
same,binding signal,NKX3-2 [11],"12.6 upbm affinity estimate (log intensity, higher = more binding, comparable within an allelic series)"
same,binding signal,NKX2-5 [10],"12.4 upbm affinity estimate (log intensity, higher = more binding, comparable within an allelic series)"
same,binding signal,NKX3-2 [12],"12.7 upbm affinity estimate (log intensity, higher = more binding, comparable within an allelic series)"
GTCCCAGA,binding signal,NKX2-5 [1],"8.89 upbm affinity estimate (log intensity, higher = more binding, comparable within an allelic series)"
same,binding signal,NKX2-6 [17],"9.24 upbm affinity estimate (log intensity, higher = more binding, comparable within an allelic series)"
same,binding signal,NKX2-6 [18],"9.41 upbm affinity estimate (log intensity, higher = more binding, comparable within an allelic series)"
same,binding signal,NKX2-5 [10],"8.98 upbm affinity estimate (log intensity, higher = more binding, comparable within an allelic series)"
AGCACTTG,binding signal,NKX2-5 [1],"12.4 upbm affinity estimate (log intensity, higher = more binding, comparable within an allelic series)"
same,binding signal,NKX2-6 [13],"11.6 upbm affinity estimate (log intensity, higher = more binding, comparable within an allelic series)"
same,binding signal,NKX2-4,"13 upbm affinity estimate (log intensity, higher = more binding, comparable within an allelic series)"
same,binding signal,NKX2-6 [18],"10.6 upbm affinity estimate (log intensity, higher = more binding, comparable within an allelic series)"
same,binding signal,NKX2-5 [10],"12.3 upbm affinity estimate (log intensity, higher = more binding, comparable within an allelic series)"
CGTTCCGC,binding signal,NKX2-5 [1],"8.99 upbm affinity estimate (log intensity, higher = more binding, comparable within an allelic series)"
same,binding signal,NKX2-6 [17],"9.44 upbm affinity estimate (log intensity, higher = more binding, comparable within an allelic series)"
same,binding signal,NKX2-6 [18],"9.27 upbm affinity estimate (log intensity, higher = more binding, comparable within an allelic series)"
same,binding signal,NKX2-5 [10],"8.75 upbm affinity estimate (log intensity, higher = more binding, comparable within an allelic series)"
CTAAGTGC,binding signal,NKX2-5 [1],"12.8 upbm affinity estimate (log intensity, higher = more binding, comparable within an allelic series)"
same,binding signal,NKX2-6 [13],"11.8 upbm affinity estimate (log intensity, higher = more binding, comparable within an allelic series)"
same,binding signal,NKX2-6 [17],"13.7 upbm affinity estimate (log intensity, higher = more binding, comparable within an allelic series)"
same,binding signal,NKX2-6 [18],"11 upbm affinity estimate (log intensity, higher = more binding, comparable within an allelic series)"
same,binding signal,NKX3-2 [11],"13 upbm affinity estimate (log intensity, higher = more binding, comparable within an allelic series)"
same,binding signal,NKX2-5 [10],"12.7 upbm affinity estimate (log intensity, higher = more binding, comparable within an allelic series)"
same,binding signal,NKX3-2 [12],"13 upbm affinity estimate (log intensity, higher = more binding, comparable within an allelic series)"
ACTTAAGA,binding signal,NKX2-5 [1],"12.3 upbm affinity estimate (log intensity, higher = more binding, comparable within an allelic series)"
same,binding signal,NKX2-6 [17],"13.4 upbm affinity estimate (log intensity, higher = more binding, comparable within an allelic series)"
same,binding signal,NKX2-4,"12.9 upbm affinity estimate (log intensity, higher = more binding, comparable within an allelic series)"
same,binding signal,NKX2-6 [18],"10.8 upbm affinity estimate (log intensity, higher = more binding, comparable within an allelic series)"
CGACCTCG,binding signal,NKX2-5 [1],"9.01 upbm affinity estimate (log intensity, higher = more binding, comparable within an allelic series)"
same,binding signal,ALX3 [3],"7.77 upbm affinity estimate (log intensity, higher = more binding, comparable within an allelic series)"
same,binding signal,ALX3 [5],"7.62 upbm affinity estimate (log intensity, higher = more binding, comparable within an allelic series)"
same,binding signal,ALX3 [6],"7.78 upbm affinity estimate (log intensity, higher = more binding, comparable within an allelic series)"
same,binding signal,ALX3 [7],"7.74 upbm affinity estimate (log intensity, higher = more binding, comparable within an allelic series)"
same,binding signal,ALX3 [9],"7.75 upbm affinity estimate (log intensity, higher = more binding, comparable within an allelic series)"
same,binding signal,NKX2-5 [10],"9.16 upbm affinity estimate (log intensity, higher = more binding, comparable within an allelic series)"
CGTCGGTC,binding signal,NKX2-5 [1],"8.88 upbm affinity estimate (log intensity, higher = more binding, comparable within an allelic series)"
same,binding signal,NKX2-6 [13],"9.56 upbm affinity estimate (log intensity, higher = more binding, comparable within an allelic series)"
same,binding signal,NKX2-6 [17],"9.23 upbm affinity estimate (log intensity, higher = more binding, comparable within an allelic series)"
same,binding signal,NKX2-6 [18],"9.36 upbm affinity estimate (log intensity, higher = more binding, comparable within an allelic series)"
same,binding signal,NKX2-5 [10],"8.91 upbm affinity estimate (log intensity, higher = more binding, comparable within an allelic series)"
CACTTAGG,binding signal,NKX2-5 [1],"12.6 upbm affinity estimate (log intensity, higher = more binding, comparable within an allelic series)"
same,binding signal,NKX2-6 [13],"11.7 upbm affinity estimate (log intensity, higher = more binding, comparable within an allelic series)"
same,binding signal,NKX2-6 [17],"13.5 upbm affinity estimate (log intensity, higher = more binding, comparable within an allelic series)"
same,binding signal,NKX2-6 [18],"10.8 upbm affinity estimate (log intensity, higher = more binding, comparable within an allelic series)"
same,binding signal,NKX3-2 [11],"12.9 upbm affinity estimate (log intensity, higher = more binding, comparable within an allelic series)"
same,binding signal,NKX2-5 [10],"12.5 upbm affinity estimate (log intensity, higher = more binding, comparable within an allelic series)"
same,binding signal,NKX3-2 [12],"13 upbm affinity estimate (log intensity, higher = more binding, comparable within an allelic series)"
